Experimental data from PubChem BioAssay AID504523 (Broad Institute, 2011).
The whole screen tested about 340,000 compounds, of which about 490 (0.14%) were called active. Shown is part of a subset that was picked to be rich in actives. Unmarked numbers belong to inactive results. Rule as the data show it: active = inhibition above about 12%; inconclusive = no clear call, values can overlap the other calls; inactive = below about 7.3%.

Biological target: Kelch-like ECH-associated protein 1 (Homo sapiens) (UniProt Q14145)
Assay: Keap1-Nrf2 protein-protein interaction inhibitors, primary screen, biochemical, fluorescence polarization, single point (AID 504523);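 also: human Keap1 Kelch domain with fluorescein labeled Nrf2 9mer peptide probe; 0% = neutral control wells and 100% = peptide positive control; higher means more block of Keap1 binding to Nrf2 peptide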
Details: Keap1 Kelch-Nrf2 peptide fluorescence polarization, 1536-well; at 9.4 µM; active compounds read high

Sequence of Kelch-like ECH-associated protein 1 (Homo sapiens) (Q14145 whole entry, looked up, the tested form may be a part): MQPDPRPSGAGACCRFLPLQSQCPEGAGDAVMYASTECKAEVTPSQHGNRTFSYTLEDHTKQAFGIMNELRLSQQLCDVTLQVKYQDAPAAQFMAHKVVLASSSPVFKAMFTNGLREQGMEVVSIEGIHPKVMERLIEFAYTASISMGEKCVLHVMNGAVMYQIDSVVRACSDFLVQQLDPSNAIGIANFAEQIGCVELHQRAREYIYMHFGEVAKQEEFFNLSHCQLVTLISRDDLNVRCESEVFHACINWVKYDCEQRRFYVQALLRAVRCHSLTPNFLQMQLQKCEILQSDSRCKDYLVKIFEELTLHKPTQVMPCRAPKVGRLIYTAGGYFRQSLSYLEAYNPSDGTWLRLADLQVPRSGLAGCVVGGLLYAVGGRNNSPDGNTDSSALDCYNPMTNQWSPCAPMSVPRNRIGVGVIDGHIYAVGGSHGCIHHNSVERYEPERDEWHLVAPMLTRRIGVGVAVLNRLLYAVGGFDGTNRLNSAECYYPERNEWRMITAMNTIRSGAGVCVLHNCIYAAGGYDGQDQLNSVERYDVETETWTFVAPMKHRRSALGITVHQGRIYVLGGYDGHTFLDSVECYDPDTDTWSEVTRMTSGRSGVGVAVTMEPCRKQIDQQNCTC

Structure (SMILES) | inhibition
OC1CSc2nc3ccccc3n2C1 (stereo unspecified) | 1.42%
CN(Cc1nc2ccccc2c(=O)[nH]1)Cc1cc(=O)oc2ccc3ccccc3c12 | -4.19%
CSCC[C@H](NC(=O)NCCc1ccc(F)cc1)C(=O)O | 1.87%
COC(=O)C[n+]1cccc2ccccc21 | 36.4% (active)
Cc1c(C(=O)NC(=S)NCc2cccnc2)oc2ccccc12 | -0.251%
COc1cccc(CN2CCNC(=O)C2CC(=O)N(C)CCc2ccccn2)c1 (stereo unspecified) | -0.18%
CCOC(=O)C1(Cc2ccc(Cl)cc2)CCN(C(=O)C2=NNC(=O)CC2)CC1 | 0.91%
Cc1ccccc1CNC(=O)CCC(=O)N1Cc2ccccc2Oc2ncccc21 | 0.575%
COc1ccc(NC(=O)CN(C)C(=O)c2n[nH]c3ccccc23)cc1 | 0.904%
CCOCCc1c(O)nc(SCC(=O)NCc2ccco2)[nH]c1=O | -1.62%
O=C(OCC(=O)N(CCc1ccccc1)Cc1ccccc1)c1ccccc1[N+](=O)[O-] | 1%
COc1ccc(-c2nonc2NC(=O)c2oc3ccc(F)cc3c2C)cc1OC | 4.52%
Cc1nc(SCC(=O)NC2CCCCC2C)c(C#N)c(C)c1C (stereo unspecified) | -1.86%
CCCN(CCC)C(=O)C1c2ccccc2Oc2ccccc21 | 56.3% (active)
CN/C(=C\[N+](=O)[O-])NCCSCc1csc(CN(C)C)n1 | -2.6%
CCOc1ccc(S(=O)(=O)N2CCC(C(=O)OCc3ccc(OC)cc3)CC2)cc1 | -2.62%
CC1(C)Cc2ccccc2-c2nnc(-c3cccc(O)c3)n21 | -0.455%
Cc1nc2ccccc2n1C(=O)N1CCOCC1 | -5.92%
CCN(CC)CC(=O)Nc1nn(-c2ccccc2)nc1C(N)=O | -0.843%
CCCCCNC(=O)C1c2ccccc2Oc2ccccc21 | -1.43%
COc1ccc(C(CNC(=O)c2cc(S(=O)(=O)Nc3cccc(C)c3)ccc2C)N2CCCC2)cc1 (stereo unspecified) | -2.75%
O=C(NCc1ccncc1)C(=O)NCc1ccco1 | -3.77%
CCC(C)(C)c1ccc(Oc2ccc(NC(=O)COC(=O)C3=COCCO3)cc2)cc1 | 1.96%

Structure (SMILES) | inhibition
Cc1ccc(Nc2nc(CSc3nnc(-c4ccncc4)n3-c3ccccc3C)cs2)cc1 | -6.12%
CCN(CC)CCN1C(=O)C2C(C(=O)Nc3ccc(Br)cc3)C3C=CC2(O3)C1C(=O)NC1CCCCC1 (stereo unspecified) | -0.939%
COc1ccc(OC)c(S(=O)(=O)Nc2ccccc2F)c1 | -3.36%
COc1cccc(CC(=O)N2CCCC(CCC(=O)N3CCN(c4ccccn4)CC3)C2)c1 (stereo unspecified) | 2.29%
O=C1CC(Cc2ccccc2)C(=O)N1c1ccc(Cl)cn1 (stereo unspecified) | -0.813%
CSCC[C@H](NC(=O)CCCn1nnc2ccccc2c1=O)C(=O)O | -3.2%
C/C(=N/NC(=S)Nc1ccccc1)c1ccc2c(c1)OCO2 | -4.81%
COc1ccccc1CNC(=O)C1Cc2ccccc2C(=O)O1 (stereo unspecified) | 0.554%
CC(C(=O)O)N1C(=O)c2cccc3cccc1c23 (stereo unspecified) | -0.759%
C=CCOC(=O)N1CCC2CC1c1cc(-c3ccc(OC)cc3)ccc12 (stereo unspecified) | -0.448%
CCOC(=O)N1CCN(C(=O)COC(=O)c2cccc(S(C)(=O)=O)c2)CC1 | 1.11%
CCCC(=O)Nc1ccc(C(=O)NCCCn2ccnc2)cc1 | 6% (active)
Clc1ccc2c(c1)C1=C(C(c3ccncc3)O2)C(c2ccc(Br)cc2)n2ncnc2N1 (stereo unspecified) | -2.67%
CC1Cc2cc(/C(O)=C3\C(=O)C(=O)N(Cc4cccnc4)C3c3ccccc3F)ccc2O1 (stereo unspecified) | -1.04%
c1ccc(CN=C2Nc3ccccc3CS2)nc1 | -0.423%
CCOC(=O)c1nn(-c2cccc(C)c2)cc1C(=O)c1ccccc1 | 3.24%
Cc1ccccc1OCC(=O)NCC(=O)OCC(=O)c1ccc2ccccc2c1 | -0.965%
COCCN(C(=O)C(C)N1C(=O)c2ccccc2C1=O)c1c(N)n(CC(C)C)c(=O)[nH]c1=O (stereo unspecified) | -8.05%
Cn1c(CCNS(=O)(=O)c2ccc(F)cc2)nnc1SCc1cccnc1 | -1.02%
O=C(O)CC(c1ccccc1)n1cnnn1 (stereo unspecified) | -4.84%
CCOC(=O)c1c(NC(=O)CSc2nnc(CNc3ccc(C)cc3C)o2)sc(C)c1C | 3.69%
Cc1cc(C(=O)NCCc2ccc(Cl)cc2)n(-c2ccccc2)n1 | -8.41%
CC(C)(O)C#Cc1ncc(C(F)(F)F)cc1Cl | 2.69%

Structure (SMILES) | inhibition
O=C(c1c(F)cccc1Cl)N1CCN(S(=O)(=O)c2ccc3c(c2)OCCCO3)CC1 | -0.841%
COc1ccc(C2/C=C\CN(S(=O)(=O)c3cccs3)CC(=O)N2Cc2ccc(F)cc2)cc1 (stereo unspecified) | -0.104%
CC[C@H]1OC(=O)[C@H](C)[C@@H](O[C@H]2C[C@@](C)(OC)[C@@H](O)[C@H](C)O2)[C@H](C)[C@@H](O[C@@H]2O[C@H](C)C[C@H](N(C)C)[C@H]2O)[C@](C)(O)C[C@@H](C)[C@@H]2N[C@@H](COCCOC)O[C@H]([C@H]2C)[C@]1(C)O | 1.21%
CC1(C)CC(=O)C(N=Nc2ccc(S(=O)(=O)N3CCCCCC3)cc2)=C(O)C1 | 5.03%
COc1ccc(OC)c2[nH]c(=O)c(CCNC(=O)C(=O)c3c[nH]c4ccccc34)cc12 | -5.41%
O=S1(=O)CC/C(=N\Nc2ccc(F)cc2)c2ccsc21 | 3.88%
O=C(NCCS(=O)(=O)NCc1ccc(Cl)cc1)c1ccccc1 | -4.29%
Cc1ccc(CNC(=O)C2(C(F)(F)F)C/C(=C\Cc3ccccc3)CCCO2)o1 (stereo unspecified) | -4.24%
CCN1CCC(O)(/C=C/c2ccc(C)cc2)C(C(=O)/C=C/c2ccc(C)cc2)C1 (stereo unspecified) | -56.9%
COC(=O)/C=C\C(=O)Nc1cccc([N+](=O)[O-])c1 | 8.41%
COc1ccc(Nc2nc(-c3cccnc3)nc3ccccc23)cn1 | 20.8% (active)
COC1=CC(=O)OC(C)(c2ccccc2)C1 (stereo unspecified) | 1.18%
CCS(=O)(=O)Nc1ccc(C(=O)NCCSc2ccccc2)cc1 | -1.14%
O=C1c2ccccc2S(=O)(=O)c2cc(N3CCN(c4ccccn4)CC3)ccc21 | 3.87%
CC(C)(C)N(Cc1ccccc1)C(=O)COC(=O)CCc1c[nH]c2ccccc12 | -5.52%
Brc1ccc(C2=CC(c3ccco3)n3ncnc3N2)cc1 (stereo unspecified) | 36.1% (active)
Cc1cccc(C2c3c(n(C)c(=O)n(C)c3=O)N=C3c4ccccc4C(=O)C32)c1 (stereo unspecified) | -0.0535%
Cc1cc(C)n(-c2nnc(N3CCN(c4ccccc4)CC3)nn2)n1 | -3.51%
CN(C(=O)CC1C(=O)NCCN1Cc1ccc(F)cc1Cl)C1CCCCC1 (stereo unspecified) | -12.6%
Cn1c(=O)c2c(SCC(=O)N3CCOCC3)nc(C3CC3)nc2n(C)c1=O | -7.01%
COc1ccc(C2C(C#N)=C(N)Oc3cc(N)ccc32)cc1OC (stereo unspecified) | -3.33%
Cc1cccc2cc3c(N)c(C(=O)N4CCCc5ccccc54)sc3nc12 | -5.05%
CN(CC(=O)Nc1ccc(C(N)=O)cc1)S(=O)(=O)c1ccc2c(c1)OCCO2 | -4.93%

Structure (SMILES) | inhibition
Cc1cc(C)nc(N2C(=O)CC(Cc3ccccc3)C2=O)n1 (stereo unspecified) | 2.94%
O=C(NC(=O)N1CCSCC1)c1c(Cl)cccc1Cl | -0.262%
OCCC1CN(Cc2cccc(O)c2)CCN1CCc1ccccc1 (stereo unspecified) | -6.53%
CCCc1cc(-c2n[nH]c(=S)n2Cc2ccccc2)cs1 | -5.54%
Nc1ccc2nc3c(=O)[nH]c(=S)[nH]c3nc2c1 | 39% (active)
COc1cc(NC(=O)c2ccccc2NS(=O)(=O)c2ccc(Cl)s2)cc(OC)c1 | -7.91%
O=C(O)CC(CC(=O)N1CCOCC1)c1ccccc1 (stereo unspecified) | -1.3%
COC(=O)c1ccc(-c2noc(CN(Cc3ccccn3)CC3CCCO3)n2)cc1 (stereo unspecified) | -1.93%
CC(C)(C)c1ccc(CCC2OCC(CN3CCOCC3)O2)cc1 (stereo unspecified) | 3.61%
COc1cc(OC)c(S(=O)(=O)Nc2ccccc2C(=O)O)cc1S(=O)(=O)Nc1ccccc1C(=O)O | 15.6% (active)
CC1=NNC(=O)C1CC(=O)N/N=C/c1ccncc1 (stereo unspecified) | 2.78%
Cn1nc(-c2ccccc2)c(CSc2cccc(Cl)c2)c1Cl | 1.6%
CCN1CC=C2C(C#N)=C(N)C(C#N)(C#N)[C@H](c3ccoc3)[C@H]2C1 | 26.5% (active)
Cc1ccc(-n2c(CNc3ccc(F)cc3)nnc2SCC(=O)N2CCOCC2)cc1 | -5.07%
Cc1nn(C)c(C)c1Sc1ccccc1N | -2.63%
O=C(C1=C[C@H](c2coc3ccccc3c2=O)C[C@H](OCc2ccc(CO)cc2)O1)N1CCN(Cc2ccccc2)CC1 | -4.23%
CCCc1nc(-c2cc3cc(C)ccc3[nH]c2=O)no1 | 0.406%
COc1ccc(CCNC(=O)COC(=O)Cc2cccc(F)c2)cc1 | -1.56%
Cc1ccc(S(=O)(=O)CCC(=O)OCC(=O)N(C)Cc2ccccc2)cc1 | -7.11%
CCOc1cc(C2C(C(=O)OC(C)C)=C(C)NC3=C2C(=O)CCC3)cc([N+](=O)[O-])c1O (stereo unspecified) | -4.98%
S=c1nc2ccccc2c2nc(-c3cccnc3)[nH]n12 | -0.541%
c1ccc2c(c1)OCCOCCOCCO2 | 1.51%
